These results are taken from PubChem BioAssay (NCI).

A short description of experiment [1]: NCI Yeast Anticancer Drug Screen. Data for the rad50 strain (AID 155).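 Further: 0% = growth of vehicle-only cultures of the same strain.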 To be noted: S. cerevisiae rad50 strain growth inhibition; at 50.0 µM; hits give high values. An outline of the steps: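 Relative growth inhibition (compound vs vehicle) was measured in yeast with a defined repair-gene alteration.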
Experiment [2] is described as follows: NCI Yeast Anticancer Drug Screen. Data for the mec2-1 strain (AID 157). To be noted: S. cerevisiae mec2-1 strain, at 50.0 µM, hits give high values. An outline of the steps: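 Mutant yeast (mec2-1) grown with compound; growth inhibition relative to vehicle control reported.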
Experiment [3] can be described thus: NCI Yeast Anticancer Drug Screen. Data for the sgs1 mgt1 strain (AID 161).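 Further: 0% = growth of cultures given vehicle only.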 To be noted: S. cerevisiae sgs1 mgt1 strain, at 50.0 µM, hits give high values. An outline of the steps: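 This yeast growth screen uses a strain with defined DNA-repair lesions; compound-treated growth is compared with vehicle-treated growth.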
Experiment [4] is described as follows: NCI Yeast Anticancer Drug Screen. Data for the cln2 rad14 strain (AID 165).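 Further: 0% = growth equal to vehicle treated cultures.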 To be noted: S. cerevisiae cln2 rad14 strain, at 50.0 µM, hits give high values. An outline of the steps: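 Readout is yeast growth inhibition versus vehicle-treated controls, using a strain with cln2 and rad14 alterations exposed to compound.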
A short description of experiment [5]: NCI Yeast Anticancer Drug Screen. Data for the bub3 strain (AID 167). As to conditions: S. cerevisiae bub3 mutant strain, at 50.0 µM, hits give high values. Summed up: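 Screening used yeast with an engineered genetic alteration affecting cell cycle control. Compound-exposed cultures were compared with vehicle cultures, and reduced growth was taken as inhibition.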

Experiment [6] is described as follows: NCI Yeast Anticancer Drug Screen. Data for the mlh1 rad18 strain (AID 175). As to conditions: S. cerevisiae mlh1 rad18 strain growth inhibition; at 50.0 µM; hits give high values. Summed up:
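Genetically defined yeast (DNA repair-deficient) exposed to compounds; growth inhibition determined relative to vehicle.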

The panel holds about 79,000 compounds, 15% with a hit somewhere; the sample as a whole holds those more often. A number with no mark means an inactive call. Calls of active or inactive are those of the source. No stated cut-off is given here; in the data, active means growth inhibition above about 70%; inactive means the rest.

In the case of `O=C1C=CC(=O)N1c1ccc(I)cc1Cl`, the growth inhibition in experiment [1] is 29.9%; in experiment [2], 18.3%; in experiment [3], 44.1%; in experiment [4], 23.8%; in experiment [5], 32.3%; in experiment [6], 22.1%.
Take `COc1ccc(-c2cc3c(nn2)-c2ccccc2C3=O)cc1`: the growth inhibition in experiment [1] is 1.1%; in experiment [2], -16.7%; in experiment [3], -13%; in experiment [4], -10.4%; in experiment [5] it was -19.1%; in experiment [6], 5.45%.
With `COc1ccc2c(NCCCCCCCCNc3c4ccccc4nc4cc(OC)ccc34)c3ccccc3nc2c1`, the growth inhibition in experiment [1] was 90.8% (active); in experiment [2] it was 91.4% (active); in experiment [3], 91.8% (active); in experiment [4], 89.3% (active); in experiment [5], 90.8% (active); in experiment [6] it was 88.3% (active).
As for `O=C(O)CCC(=O)OC(C1CO1)C(OC(=O)CCC(=O)O)C1CO1` (centres undefined), the growth inhibition in experiment [1] is -0.85%; in experiment [2] it was -16.5%; in experiment [3] it was -7.3%; in experiment [4], 3.3%; in experiment [5], -11.6%; in experiment [6] it was -44.7%.
On to `CC1(C)N=C(N)N=C(N)N1c1cccc(Br)c1`, for which the growth inhibition in experiment [1] is -14.3%; in experiment [2] it was -14.4%; in experiment [3], -13.1%; in experiment [4], 7.15%; in experiment [5], -0.95%; in experiment [6], 2.3%.
With `O=[N+]([O-])c1cccc(N=Nc2ccc(O)cc2O)c1`, the growth inhibition is 30.6% in experiment [1]; -5.65% in experiment [2]; 65.5% in experiment [3]; 15.6% in experiment [4]; 4.2% in experiment [5]; 20.6% in experiment [6].
Turning to `CNC(=O)c1ccccc1CC1(O)c2ccccc2Oc2ccccc21`, the growth inhibition in experiment [1] is 0.4%; in experiment [2], -13.5%; in experiment [3], 9.05%; in experiment [4], 0.7%; in experiment [5], -9.25%; in experiment [6] it was -8.55%.
Consider `CCOC(=O)C1OC1c1ccccc1` (centres undefined), for which the growth inhibition in experiment [1] was 24.5%; in experiment [2] it was -6.45%; in experiment [3] it was -2.3%; in experiment [4], -4.5%; in experiment [5] it was -3.9%; in experiment [6], 22.9%.
As for `COCCCC/C(=N\OCCN)c1ccc(C(F)(F)F)cc1`, the growth inhibition in experiment [1] was 26.5%; in experiment [2], 4.6%; in experiment [3], 12.6%; in experiment [4], -3.9%; in experiment [5], -0.35%; in experiment [6], 25.3%.
As to `COc1cc2nc3cc([N+](=O)[O-])ccc3c(Cl)c2cc1OC`, the growth inhibition in experiment [1] was -14.8%; in experiment [2], -20.9%; in experiment [3], -19.7%; in experiment [4], 4.3%; in experiment [5], -14.2%; in experiment [6], 7.6%.
With `CNS(=O)(=O)c1ccc(Cl)c(Cl)c1`, the growth inhibition is -43.2% in experiment [1]; -5.1% in experiment [2]; -13.5% in experiment [3]; -55% in experiment [4]; -25.4% in experiment [5]; -40.9% in experiment [6].
On to `N#Cc1c(N)sc(=S)c2c1CCCC2`, for which the growth inhibition was 9.65% in experiment [1]; 9.85% in experiment [2]; 29.4% in experiment [3]; 1.8% in experiment [4]; 11.4% in experiment [6].
On to `CCN(CC)CCNc1ccc(CO)c2sc3ccccc3c(=O)c12`, for which the growth inhibition in experiment [1] is -16.1%; in experiment [2] it was -28.1%; in experiment [3], -10.8%; in experiment [4], 2.6%; in experiment [6], -14.4%.
Regarding `O=[N+]([O-])c1cccc2nsnc12`, the growth inhibition was 63.5% in experiment [1]; 30.6% in experiment [2]; 53.8% in experiment [3]; 16.6% in experiment [4]; 43.6% in experiment [6].
Regarding `OCC1OC(OC2C(O)C(CO)OC2(CO)OC2OC(CO)C(O)C(O)C2O)C(O)C(O)C1O` (centres undefined), the growth inhibition in experiment [1] was -18.1%; in experiment [2], -7.95%; in experiment [3], -31.8%; in experiment [4], -3.15%; in experiment [5], -14.2%; in experiment [6], -14.7%.
Turning to `CC(C(=O)O)(C1CCCCC1)C1(O)CCCCC1` (centres undefined), the growth inhibition in experiment [1] was 29.8%; in experiment [2] it was 45.5%; in experiment [3] it was 39.9%; in experiment [4] it was 59.5%; in experiment [5], 62.5%; in experiment [6], 29.5%.
With `C=C[Si](OC(C)=O)(OC(C)=O)OC(C)=O`, the growth inhibition in experiment [1] was 27.2%; in experiment [2], -13.2%; in experiment [3], 0.85%; in experiment [4], 14.7%; in experiment [6], 1.65%.
Turning to `Oc1ccccc1-c1nnco1`, the growth inhibition was -1.9% in experiment [1]; -13.8% in experiment [2]; 0.35% in experiment [3]; 4.35% in experiment [4]; -2.15% in experiment [5]; -8.7% in experiment [6].
On to `O=C(Cc1ccccc1)Cc1ccccc1`, for which the growth inhibition in experiment [1] is -1.55%; in experiment [2], -5%; in experiment [3], -0.45%; in experiment [4] it was -3.3%; in experiment [6], 13.6%.
The matching figures for `CC(C)=C(NC(=O)c1ccccc1)C(=O)O`: 14.1%, 0.35%, -5.25%, 22% and 12.9%.
The matching figures for `CN(C)c1nc2c([nH]1)c(=O)n(C)c(=O)n2C`: 22.4%, -15.2%, 2.2%, 5.2% and 5.45%.
